# Data reported in PubChem BioAssay AID588458 (Sanford-Burnham Center for Chemical Genomics, 2011).
# Screen size: about 360,000 compounds; about 3,000 (0.83%) were called active. The sample holds actives, similar compounds and a random draw of the others, so the mix is not that of the screen. Values without a mark were called inactive. No stated cut-off is given here; in the data, active means inhibition above about 50%; inactive means the rest.
# Target: DNA (cytosine-5)-methyltransferase 1 (Homo sapiens) (UniProt P26358)
# Test: inhibition of DNA methyltransferase DNMT1 – biochemical, molecular beacon, fluorescence, HinP1I cleavage, uHTS, primary screen (AID 588458)
# Details: at 10 µM, hits give high values
# DNA (cytosine-5)-methyltransferase 1 (Homo sapiens), sequence (P26358 504-1616 limits assumed): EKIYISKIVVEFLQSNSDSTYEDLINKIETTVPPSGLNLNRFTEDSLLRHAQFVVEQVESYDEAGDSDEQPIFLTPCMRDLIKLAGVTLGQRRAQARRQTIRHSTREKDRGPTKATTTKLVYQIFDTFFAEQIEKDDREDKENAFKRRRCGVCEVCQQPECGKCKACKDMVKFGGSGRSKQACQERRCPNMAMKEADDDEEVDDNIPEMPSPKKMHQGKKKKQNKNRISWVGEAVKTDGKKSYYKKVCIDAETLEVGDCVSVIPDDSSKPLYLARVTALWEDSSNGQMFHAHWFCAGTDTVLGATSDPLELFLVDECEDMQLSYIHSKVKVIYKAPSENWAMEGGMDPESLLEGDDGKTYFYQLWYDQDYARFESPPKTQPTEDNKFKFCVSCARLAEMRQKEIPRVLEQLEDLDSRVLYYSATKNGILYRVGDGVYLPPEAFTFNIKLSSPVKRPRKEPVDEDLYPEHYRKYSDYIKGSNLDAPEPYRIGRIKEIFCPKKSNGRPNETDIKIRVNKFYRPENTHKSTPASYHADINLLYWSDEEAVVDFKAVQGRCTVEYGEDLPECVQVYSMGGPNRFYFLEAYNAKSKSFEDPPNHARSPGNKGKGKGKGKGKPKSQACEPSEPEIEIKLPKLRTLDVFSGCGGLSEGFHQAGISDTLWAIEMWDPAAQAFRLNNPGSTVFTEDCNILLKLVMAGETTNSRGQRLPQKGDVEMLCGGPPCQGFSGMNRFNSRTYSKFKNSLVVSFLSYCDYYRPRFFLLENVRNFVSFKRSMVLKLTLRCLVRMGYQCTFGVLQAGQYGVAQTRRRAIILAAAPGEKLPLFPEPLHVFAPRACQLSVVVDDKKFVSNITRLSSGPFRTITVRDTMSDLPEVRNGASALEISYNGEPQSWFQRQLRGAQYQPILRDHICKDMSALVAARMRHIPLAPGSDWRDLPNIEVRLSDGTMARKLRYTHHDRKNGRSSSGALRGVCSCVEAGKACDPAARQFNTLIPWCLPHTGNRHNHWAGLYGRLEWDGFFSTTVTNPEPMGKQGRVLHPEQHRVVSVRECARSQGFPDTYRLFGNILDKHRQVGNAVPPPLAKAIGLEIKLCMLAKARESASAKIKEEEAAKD
row,Structure (SMILES),inhibition (reported as % activation of signal)
1,O=C(CCc1n[nH]c(=O)[nH]c1=O)N/N=C/c1ccc(Br)o1,5.93%
2,CO/N=C/c1ccc(N2CCN(C(=O)c3cccc(Cl)c3)CC2)c([N+](=O)[O-])c1,-5.17%
3,O=C(COC(=O)CSc1ccccc1)Nc1ccc(F)cc1F,-0.57%
4,COC(=O)Nc1nc2ccc(Sc3ccccc3)cc2[nH]1,23.1%
5,CC(=O)OC[C@@H]1CN(Cc2ccccc2)C[C@H](n2cnc3c(NCc4ccco4)ncnc32)O1,-4.87%
6,CN1C(=O)c2cccc3c(N)ccc(c23)C1=O,68.8% (active)
7,COc1ccccc1C(=O)Nc1ccc(OCC(=O)N2CCCCC2)cc1,5.57%
8,O=C(COC(=O)CCc1c[nH]c2ccccc12)Nc1cccc(Cl)c1,-4.28%
9,CC(C)NC(=O)NC(=O)COC(=O)c1ccc(NC(=O)CC#N)cc1,-1.52%
10,CCc1ccccc1NC(=O)CN(C)C(=O)c1cc(C2CC2)nn1-c1ccccc1,-2.35%
11,CCOC(=O)c1sc(N(Cc2ccccc2)C(=O)CN2C(=O)CN(C)C2=O)nc1C,-3.6%
12,Cc1cc(C)c2cc(C#N)c(N3CCNCC3)nc2c1,6.52%
13,O=C(Nc1nonc1-c1ccc(Cl)cc1)c1ccco1,9.05%
14,Cc1ccc(/C=C/C(=O)Nc2cc(S(=O)(=O)N3CCCCCC3)ccc2OCC(F)(F)F)o1,-10.7%
15,CC1(C(=O)NS(=O)(=O)c2ccccc2)CCN1C(=O)C/C=C/c1ccccc1 (stereo unspecified),84.5% (active)
16,CCc1c(C)nc2c(-c3ccccc3)c(C)nn2c1Nc1ccc(NC(C)=O)cc1,-6.65%
17,O=C(COc1ccc(/C=N/NC(=O)c2ccc(O)cc2)cc1)Nc1ccc([N+](=O)[O-])cc1,54% (active)
18,CCN(CC(=O)Nc1ccc(OC)cc1)C(=O)c1ccc(=O)n(Cc2ccccc2)n1,4.56%
19,CC(CCc1ccc(O)cc1)NCc1ccc(Cl)cc1Cl (stereo unspecified),1.55%
20,Cc1cccc(-c2cnc(C(O)c3cc(C)cc(C)c3)[nH]2)c1 (stereo unspecified),4.05%
21,CCOC(=O)C1=C(O)/C(=C/c2ccc(OCC(=O)Nc3ccc(C)cc3)cc2)N=C1C,26.9%
22,CCOc1cc(CNCCN(C)C)c(Cl)cc1OCC(=O)NCCc1ccccc1,2.37%
23,CCOC(=O)c1c(C)[nH]c(C)c1C(=O)CSc1nc(N)cc(N)n1,-17.2%

row,Structure (SMILES),inhibition (reported as % activation of signal)
1,O=C(O)C1CCC(CNS(=O)(=O)c2ccc(Br)cc2)CC1 (stereo unspecified),0.46%
2,C=CCN1CCN(C(=O)CCCc2ccccc2)CC1,0.85%
3,CCc1ccc(C(=O)C(C)OC(=O)CN2C(=O)NC3(CCCC3)C2=O)cc1 (stereo unspecified),3.64%
4,O=C1C(Cl)=C(Oc2ccccc2)C(=O)c2ccccc21,78.2% (active)
5,OCCCC1CCCCN1Cc1nc(Cc2ccccc2Cl)no1 (stereo unspecified),0.35%
6,Clc1ccccc1CSc1nnc(-c2ccco2)c(-c2ccco2)n1,92.8% (active)
7,COc1cc(/C(=C/c2ccccc2)c2ccccc2)c2c(c1)oc1ccccc12,10.2%
8,c1ccc2c(-c3nn4nnnc4c4ccccc34)cccc2c1,-1.65%
9,COCC(=O)N(C)[C@H]1C[C@H]2c3cc(Oc4ccccc4C)ccc3CCN2C(=O)[C@H]1[C@H](C)O,-0.44%
10,O=C(CCN1C(=O)C2C3C=CC(C3)C2C1=O)Oc1ccc2ccccc2c1 (stereo unspecified),-3.47%
11,CCOc1cc(CN2CCCC(CO)(Cc3ccc(F)cc3F)C2)ccc1OC (stereo unspecified),60.8% (active)
12,COc1ccc(NC(=O)CCCC2CCCCC2)c(OC)c1,1.18%
13,Cc1nc2sc(C(c3ccco3)N3CCC4(CC3)OCCO4)c(O)n2n1 (stereo unspecified),-3.42%
14,O=C(c1ccc(CS(=O)(=O)c2ccccc2)o1)N1CCN(c2ccccc2)CC1,84.6% (active)
15,NC(=O)COC(=O)c1ccc2c(c1)C(=O)N(Cc1ccco1)C2=O,1.59%
16,COc1ccc(Cl)cc1NC(=O)COC(=O)c1ccc(Br)o1,-6%
17,O=C(Nc1nccs1)C1CCN(S(=O)(=O)c2ccc(Cl)c(C(F)(F)F)c2)CC1,-0.42%
18,COc1ccccc1N(CC(=O)Nc1ccc(C(F)(F)F)cc1)S(C)(=O)=O,7.89%
19,O=C(COc1cccc2c1CCNC2=O)NC1CCCCC1,0.71%
20,CCc1nnc(NC(=O)c2ccco2)s1,4.22%
21,N#Cc1cccc(NC(=O)COC(=O)c2ccccc2C(=O)c2ccc(Cl)c([N+](=O)[O-])c2)c1,-3.9%
22,C=CCn1c(=NC(=O)c2ccc(S(=O)(=O)N3CCCC3)cc2)sc2cc(NC(C)=O)ccc21,57.7% (active)
23,COc1ccc(OCC(=O)NNC(=O)C2CCC2)cc1,0.09%
